Reference: PubChem BioAssay (NCATS)
Records with an inconclusive call do not appear. Activity calls are given as the source filed them. Unless noted, calls come from the whole dose curve; as a rule, active = well fitted curve in the direction sought with a large enough effect; inconclusive = small, poorly fitted or top-dose-only effect, or another doubt; inactive = no such curve, though single readings can be large; an effect the other way counts as inactive or inconclusive.

What was measured:
[1] = Cell Viability - MRC5 (AID 434; calls by dose curve;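 note: potency is the fitted concentration of half-maximal effect; cells exposed to compound for 40 hours at 37 °C; potency reflects cytotoxicity seen as loss of intracellular ATP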); conditions: MRC5 lung fibroblast viability, qHTS
How it was run: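 Decrease in intracellular ATP, quantified by luciferase light output, reflects compound toxicity toward MRC5 cells exposed for 40 hr in complete culture medium. Concentration-response curves, scaled between DMSO and 100 uM tamoxifen, gave AC50 values.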

[2] = target: Mitogen-activated protein kinase 10 (Mus musculus) (UniProt Q61831); assay: JNK3 AlphaScreen Assay (AID 530; active = well fitted curve in either direction with a large enough effect, not every such curve was filed as active;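 note: kinase came from lysate of stimulated human HepG2 cells; signal reports phosphorylation of biotinylated GST-cJun 1-79 at Ser73 with 10 µM ATP; % is set by controls: 0 for no effect and ±100 for the full control effect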); conditions: JNK3 lysate, c-Jun phosphorylation; series mostly up to 57.1 µM
How it was run: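 Biotinylated GST-cJun(1-79) served as substrate for JNK3 in HepG2 lysates stimulated with IL-1beta and TNF-alpha. ATP was 10 uM final, pH 7.6. Ser73 phosphorylation was quantified by AlphaScreen (680 nm excitation).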

[3] = Cell Viability - HUV-EC-C (AID 542); conditions: HUV-EC-C endothelial cell viability, qHTS; series mostly up to 92.2 µM; note: % is set by controls: 0 for no effect and ±100 for the full control effect; nearly all actives have a fitted effect of over 35% in size
How it was run: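 Concentration-dependent ATP loss in HUV-EC-C cells is the measure. Exposure lasts 40 hr at 37 °C; luminescence follows CellTiter-Glo addition, and Hill fits give AC50.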

[4] = Cell Viability - Mesenchymal (AID 546); conditions: mesenchymal cells viability, qHTS; series mostly up to 91.7 µM;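 note: cells exposed to compound for 40 hours before reading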
How it was run: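 In this qHTS cytotoxicity format, glomerulus-derived human mesenchymal kidney cells received compound for 40 hr, then luciferase-based ATP quantitation. Concentration-response data were fitted with the Hill equation.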

[5] = Cellular Toxicity (caspase-3) HepG2 (AID 654); conditions: HepG2 caspase-3 activation, luminescence, 0% = DMSO only, 100% = tamoxifen; series mostly up to 92.2 µM;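 note: cells exposed to compound for 16 hours before reading; 0% = DMSO alone and 100% = caspase signal from 100 µM tamoxifen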
How it was run: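 Concentration-response AC50 values reflect caspase-3/7 induction in HepG2 cells after 16 hours of compound exposure, quantified by luminescence from liberated aminoluciferin and referenced to 100 uM tamoxifen as full stimulation.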

[6] = Cellular Toxicity (caspase-3) Jurkat (AID 655); conditions: Jurkat caspase-3 activation, luminescence; caspase-3 activation: at 92.2 µM (top of the series), DMSO = 0%, tamoxifen = 100%;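 note: cells exposed to compound for 16 h at 37 °C before reading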
How it was run: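 5000 Jurkat cells/well; compound 16 hr, 37 °C; Caspase-Glo 3/7 added, 20 min RT; luminescence read. Norm: DMSO = 0%, tamoxifen 100 uM = 100%. AC50, Hill model.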

[7] = Cellular Toxicity (caspase-3) SK-N-SH (AID 661); conditions: SK-N-SH caspase-3 activation, qHTS; series mostly up to 91.7 µM
How it was run: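 Apoptosis readout in SK-N-SH neuroblastoma: Caspase-Glo 3/7 luminescence following 16 hr treatment in complete culture medium. Normalization used DMSO and 10 uM staurosporine controls.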

[8] = Cellular Toxicity (caspase-3) H-4-II-E (AID 663); conditions: H-4-II-E rat hepatoma; Potency: caspase-3 activation; series mostly up to 92.2 µM;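 note: cells exposed to compound for 16 hr before readout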
How it was run: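 Caspase 3/7 activation measured in H-4-II-E cells in complete culture medium after 16 hr treatment at 37 °C, using luciferase-coupled substrate readout; AC50 values come from Hill-equation fits of normalized concentration-response data.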

[9] = Cellular Toxicity (caspase-3) Hek293 (AID 664); conditions: HEK293 caspase-3 activation, DMSO = 0%, 100 µM tamoxifen = 100%; at 92.2 µM (top of the series);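 note: cells exposed to compound for 16 h at 37 °C before readout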
How it was run: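 Apoptosis readout: Caspase-Glo 3/7 signal in human HEK293 cells following 16-hour compound incubation. Responses scaled between DMSO baseline and 100 uM tamoxifen.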

[10] = Cellular Toxicity (caspase-3) N2a (AID 665); conditions: N2a cells, luminescence, normalized: DMSO 0%, 10 µM staurosporine 100%; series mostly up to 92.2 µM;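 note: compound exposure lasted 16 h at 37 °C before readout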
How it was run: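 Concentration-response qHTS: compound-induced caspase-3/7 luminescence in N2a cells (16 h, 37 °C), relative to DMSO and 10 uM staurosporine controls; AC50 obtained using the standard Hill equation.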

[11] = Cellular Toxicity (caspase-3) Renal Proximal Tubule (AID 667); conditions: renal proximal tubule cells; series mostly up to 91.7 µM;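 note: cells exposed to compound for 16 hours at 37 °C before detection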
How it was run: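 AC50 derived by standard Hill fit of concentration-response data, normalized between DMSO basal and 10 uM staurosporine as 100% stimulation. Cells: primary rat kidney proximal tubule, 16 h treatment at 37 °C.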

[12] = MultiTox-Fluor Cytotoxicity Assay - LYMP1-003 - Dead Cells (AID 961); conditions: LYMP1-003 lymphoblastoid cells, dead-cell protease fluorescence; series mostly up to 92.2 µM; note: nearly all actives have a fitted effect of over 70% in size
How it was run: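 Dead-cell protease release, detected as bis-AAF-R110 fluorescence at 485/520 nm, was measured in LYMP1-003 cells after 16 h compound treatment at 37 C. AC50 values came from Hill-modeled qHTS curves normalized to DMSO (0%) and 15 uM tetraoctylammonium bromide (100%).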

[13] = MultiTox-Fluor Cytotoxicity Assay - LYMP1-003 - Live Cells (AID 962); conditions: LYMP1-003 lymphoblastoid cells, MultiTox-Fluor live-cell protease fluorescence; series mostly up to 92.2 µM;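 note: cells exposed to compound for 16 hours at 37 °C; 0% = DMSO only and full loss = 92 µM tetraoctylammonium bromide; cytotoxic hits lower the live-cell protease signal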
How it was run: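 Human lymphoblastoid line LYMP1-003 in complete culture medium, treated 16 hr with titrated compounds. Viable cells quantified via cell-permeant GF-AFC substrate fluorescence; AC50 derived by Hill fitting.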

[14] = target: Peroxisome proliferator-activated receptor gamma (Homo sapiens) (UniProt P37231); assay: qHTS assay for small molecule agonists of peroxisome proliferator-activated receptor gamma signaling (AID 588536; active = well fitted curve in the direction sought with a large enough effect in the signal ratio, with a control signal flat, not every such curve was filed as active; the % refers to the signal ratio;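 note: 0% = DMSO basal wells and 100% = rosiglitazone at 2 µM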); conditions: HEK293 PPARg-UAS-bla, beta-lactamase ratio, 16 h, percent of rosiglitazone response, DMSO as zero; series mostly up to 76.7 µM
Chain of Peroxisome proliferator-activated receptor gamma (Homo sapiens) (P37231 whole entry, looked up): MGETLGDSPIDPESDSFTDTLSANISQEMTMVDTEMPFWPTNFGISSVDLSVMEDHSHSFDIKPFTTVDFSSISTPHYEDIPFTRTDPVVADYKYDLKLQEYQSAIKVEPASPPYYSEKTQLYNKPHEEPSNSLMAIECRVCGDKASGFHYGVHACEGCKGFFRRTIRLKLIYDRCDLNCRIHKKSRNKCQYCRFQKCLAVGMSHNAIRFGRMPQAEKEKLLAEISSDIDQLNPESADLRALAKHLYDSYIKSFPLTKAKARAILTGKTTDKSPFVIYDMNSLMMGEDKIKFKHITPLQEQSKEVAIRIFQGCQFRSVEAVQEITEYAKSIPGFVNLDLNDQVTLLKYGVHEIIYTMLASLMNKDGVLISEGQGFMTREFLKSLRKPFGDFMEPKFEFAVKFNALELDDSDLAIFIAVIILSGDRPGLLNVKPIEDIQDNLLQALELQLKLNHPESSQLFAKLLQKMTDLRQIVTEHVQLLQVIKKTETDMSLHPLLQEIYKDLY
How it was run: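 This is an agonist-mode beta-lactamase reporter assay in HEK293 PPAR-gamma-UAS-bla cells with 1% charcoal/dextran FBS. Compound titrations ran 16 h at 37 C before CCF4 detection. EC50 and efficacy are Hill fits scaled to 2 uM rosiglitazone (100%) and DMSO basal.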

[15] = qHTS assay for environmental chemicals that activate the Aryl hydrocarbon Receptor (AhR) signaling pathway (AID 651777); conditions: 1A2-DRE human hepatoma cells, luciferase, 24 h; activation: stronger effect = higher value; note: % of control where 0% means no effect; nearly all actives have a fitted effect of over 15% in size
How it was run: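 Measured luciferase activity, read 30 min after One-Glo addition at room temperature, from human hepatoma cells bearing a dioxin response element–CYP1A2 promoter reporter and exposed to compound for 24 hr at 37 C.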

[16] = qHTS assay for cell viability of HEK293 cells (AID 743288); conditions: ATP luminescence (CellTiter-Glo), 18 h, stronger effect = lower value; note: % is set by controls: 0 for no effect and ±100 for the full control effect; nearly all actives have a fitted effect of over 50% in size
How it was run: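 Viable-cell counts were inferred from luciferase-based ATP content in HEK293 cells seeded at 2,000/well, pre-incubated ≥5 h, then dosed with DMSO-solubilised compounds for 18 h at 37 C.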

[17] = qHTS assay for cell viability of the p53RE-bla HCT-116 cell line (AID 743292); conditions: p53RE-bla HCT-116 viability, ATP luminescence, 16 h; series mostly up to 95 µM; note: % is set by controls: 0 for no effect and ±100 for the full control effect; nearly all actives have a fitted effect of over 55% in size
How it was run: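 Intracellular ATP of p53RE-bla HCT-116 cells measured by luciferase luminescence following 16 h compound incubation at 37 C; DMSO-only wells served as vehicle controls.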

[18] = target: Nuclear receptor subfamily 1 group I member 2 (Rattus norvegicus) (UniProt Q9R1A7); assay: qHTS assay for small molecule activators of the rat pregnane X receptor (rPXR) signaling pathway (AID 651751; call rule not given here; note: 0% is about no effect); conditions: rPXR reporter cells, luciferase (One-Glo), 24 h
Chain of Nuclear receptor subfamily 1 group I member 2 (Rattus norvegicus) (Q9R1A7 whole entry, looked up): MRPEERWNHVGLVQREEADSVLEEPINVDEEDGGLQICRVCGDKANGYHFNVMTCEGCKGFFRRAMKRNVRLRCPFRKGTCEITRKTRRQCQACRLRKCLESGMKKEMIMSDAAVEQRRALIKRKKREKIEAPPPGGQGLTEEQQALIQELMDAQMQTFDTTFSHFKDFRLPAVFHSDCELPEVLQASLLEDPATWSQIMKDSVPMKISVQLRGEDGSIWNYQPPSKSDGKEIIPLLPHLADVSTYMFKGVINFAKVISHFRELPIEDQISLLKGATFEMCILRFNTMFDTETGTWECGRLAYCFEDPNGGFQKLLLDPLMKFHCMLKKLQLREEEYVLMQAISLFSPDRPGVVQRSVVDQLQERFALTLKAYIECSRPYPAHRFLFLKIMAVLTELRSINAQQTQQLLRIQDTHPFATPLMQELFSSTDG

[19] = Cellular Toxicity (caspase-3) BJ (AID 658); conditions: BJ fibroblasts, luminescence, normalized: DMSO 0%, staurosporine 100%; series mostly up to 91.7 µM
How it was run: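 Plated BJ cells (1000/well) rested 5 hr, received compound for 16 hr at 37 °C, then Caspase-Glo 3/7 reagent for 1 hr at room temperature before luminescence reading.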

[20] = Cell Viability - LYMP2-013 (AID 970); conditions: LYMP2-013 lymphoblastoid cells viability; series mostly up to 92.2 µM;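 note: 0% = DMSO only and full inhibition = tetraoctylammonium bromide control; nearly all actives have a fitted effect of over 55% in size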
How it was run: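 In complete culture medium, human lymphoblastoid cells were dosed for 24 hr at 37 C, with tetraoctylammonium bromide (6.4pM to 92 uM) as positive control. Viability reflects luciferase-based ATP signal; AC50 derived from concentration-response curves.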

c1ccoc1
inactive: Potency [1] > 92 µM | Potency [2] | Potency [3] | Potency [4] | outcome [5] | caspase-3 activation [6] 0.558% | Potency [7] | Potency [8] | caspase-3 activation [9] -1.2% | outcome [10] | outcome [11] | Potency [12] | outcome [13] | outcome [14] | activation [15] -0.801% | max response [16] 0.0286% | Potency [17] | max response [18] 3.47%

O=C(O)c1cc(Cl)ccc1Cl
inactive: Potency [1] > 92 µM | Potency [2] | Potency [3] | outcome [5] | caspase-3 activation [6] 0.232% | Potency [7] | Potency [8] | caspase-3 activation [9] -1.49% | outcome [10] | outcome [11] | Potency [12] | outcome [13] | activation [15] -1.02% | max response [16] -1.88% | max response [18] -1.07%

CC(=O)[O-].CC(=O)[O-].CC(=O)[O-].[Cr+3]
inactive: Potency [1] > 92 µM | Potency [2] | Potency [3] | Potency [4] | outcome [5] | caspase-3 activation [6] 0.251% | outcome [19] | Potency [7] | Potency [8] | caspase-3 activation [9] 1.42% | outcome [10] | Potency [12] | outcome [13] | Potency [20] | activation [15] -2.21% | max response [16] -3.81% | Potency [17]

Nc1ccc(-c2ccc(N)cc2)cc1
inactive: Potency [1] > 92 µM | Potency [2] | Potency [4] | outcome [5] | caspase-3 activation [6] 0.684% | outcome [19] | Potency [7] | Potency [8] | outcome [10] | outcome [11] | outcome [13] | outcome [14] | activation [15] 11.6% | max response [16] 2.98% | Potency [17]

CCC#N
inactive: Potency [1] > 92 µM | Potency [2] | Potency [3] | Potency [4] | outcome [5] | caspase-3 activation [6] -0.741% | outcome [19] | Potency [7] | Potency [8] | caspase-3 activation [9] -0.76% | outcome [10] | outcome [11] | Potency [12] | outcome [13] | Potency [20] | max response [16] -7.94% | Potency [17] | max response [18] -2.01%

O=S(=O)(O)F
inactive: Potency [1] > 92 µM | Potency [2] | caspase-3 activation [6] 1.63% | outcome [19] | caspase-3 activation [9] 4.29% | outcome [10] | outcome [11] | Potency [12] | outcome [13] | Potency [20] | outcome [14] | activation [15] 0.54% | Potency [17] | max response [18] 0.583%

Nc1ccc(-c2ccccc2)cc1
inactive: Potency [1] > 92 µM | Potency [2] | Potency [3] | Potency [4] | caspase-3 activation [6] 2.52% | outcome [19] | Potency [7] | Potency [8] | caspase-3 activation [9] 1.62% | outcome [10] | Potency [12] | outcome [13] | Potency [20] | activation [15] 12.6% | max response [16] -6.92%
